Sampled rows, rich in hits. Any-hit rate of the full collection: about 3.4%.
FBW7 act: activators of human E3 ligase FBW7 | Q969H0 | AlphaScreen FBW7–phospho-cyclin E peptide binding, activator screen | normalized activity (activation), % at 26.1 µM | 650,000 compounds, 0.13% hits | AID 1259310; in the data active means normalized activity above about 1.9%;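 further: purified mutant Fbw7 with reduced substrate affinity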
MITF inh: human MITF inhibition, primary screen; inhibition, % at 2.6 µM; O75030; AID 1259374; 650,000 compounds, 0.91% hits; AlphaScreen MITF homodimerization, bead proximity signal; in the data active means inhibition above about 50%;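 further: 0% = vehicle wells with protein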
TEAD-YAP inh: TEAD-YAP interaction inhibition. HEK-TIYL cells, TEAD-Gal4/YAP UAS-luciferase luminescence. inhibition, % at 9.12 µM. 640,000 compounds, 1.4% hits. AID 1259422; in the data active means inhibition above about 32%;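 further: 0% = median of test compound wells and 100% = reference inhibitor wells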
GPR151 ag: activates the human receptor GPR151 | PathHunter beta-arrestin GPR151 cells, luminescence | 650,000 compounds, 1% hits | activation, % at 11.2 µM | Q8TDV0; in the data active means activation above about 4.9%;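 further: 0% = median of compound wells and 100% = cells with positive control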
Target sequence (Q8TDV0 whole entry, looked up): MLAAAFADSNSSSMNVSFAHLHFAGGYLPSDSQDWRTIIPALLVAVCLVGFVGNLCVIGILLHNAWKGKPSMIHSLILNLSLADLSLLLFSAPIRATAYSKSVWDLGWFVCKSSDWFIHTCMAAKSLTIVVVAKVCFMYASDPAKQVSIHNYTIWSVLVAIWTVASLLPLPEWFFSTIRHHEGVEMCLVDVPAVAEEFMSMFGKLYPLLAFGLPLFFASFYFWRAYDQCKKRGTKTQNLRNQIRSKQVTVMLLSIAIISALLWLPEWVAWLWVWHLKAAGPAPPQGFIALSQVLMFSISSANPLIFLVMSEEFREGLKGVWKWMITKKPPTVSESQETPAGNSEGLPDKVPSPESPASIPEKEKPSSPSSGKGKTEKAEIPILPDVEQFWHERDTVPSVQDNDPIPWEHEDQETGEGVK
GPR151 confirm: human GPR151 activation, confirmation screen; AID 1508609; 6,700 tested, under 10 active; GPR151 PathHunter beta-arrestin cells, luminescence, 90 min; % of EA-reagent control over plate median; activation, % at 11.2 µM; shares compounds with GPR151 ag;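 active means mean percent activation across replicates above the confirmation screen cutoff of 4.91%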
GPR119 counter: GPR119 activation, counter-screen for GPR151 activators. GPR119 PathHunter beta-arrestin cells, luminescence, 90 min; 0 = compound-well median, 100 = enzyme-acceptor control. shares compounds with GPR151 ag. 6,700 compounds, 0.3% hits. activation, % at 11.2 µM;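 active means mean percent activation in the counterscreen above 29.09%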;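 further: counterscreen on off-target GPR119 to flag nonselective hits from the GPR151 activator screen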
Numbers without * were called inactive; . = not tested or not shown; ! = not active in a repeat.

SMILES | FBW7 act | MITF inh | TEAD-YAP inh | GPR151 ag | GPR151 confirm | GPR119 counter
CCOC(=O)CSc1nc2nccnc2c(=O)n1Cc1ccccc1 | 0 | 5 | 1 | 5.0* | 0 | -1
O=C(Nc1ncc(Cc2ccc(Cl)cc2Cl)s1)c1ccc(Cl)cc1 | 0 | -12 | -4 | 5.7* | 1 | -6
Cc1ccc(NC(=O)CN(c2ccc(I)cc2)S(C)(=O)=O)cc1 | 0 | -19 | -64 | -2 | . | .
O=C1c2ccccc2C(=O)C1(Nc1ccc(Br)cc1)c1ccccc1 | 0 | -5 | 16 | 6.9* | 0 | -3
COc1ccc(-c2noc(N(C)CC(=O)N3CCN(c4ccccc4OC)CC3)n2)cc1 | 0 | 2 | -6 | 6.5* | 0 | -21
Clc1ccc(CN2CCc3nc(-c4ccccn4)nc(N4CCOCC4)c3C2)s1 | -1 | 16 | -1 | 5.1* | 1 | 10
CCOc1ccc(/C(O)=C2/C(=O)C(=O)N(Cc3cccnc3)C2c2ccc(C)cc2)cc1C (stereo unspecified) | 0 | -7 | -5 | 0 | . | .
COc1cc(-c2nc3ccc(C(=O)NCCc4ccccc4)cc3nc2-c2cc(OC)c(OC)c(OC)c2)cc(OC)c1OC | 0 | 10 | 8 | 0 | . | .
CCC(C)C(=O)N1CCC(n2nccc2NC(=O)Nc2cccc(F)c2)CC1 (stereo unspecified) | 0 | 13 | -24 | 6.6* | 0 | -10
Cc1cc(F)ccc1NC(=O)CCNc1c(N2CCCC2)c(=O)c1=O | 0 | 14 | -3 | 5.0* | 0 | -13
O=C(O)c1ccc(NC(=O)c2ccccc2NC(=O)c2cccc(Br)c2)cc1 | 0 | -10 | 10 | 5.5* | -1 | -8
CC1=C(C(=O)Nc2ccccc2F)C(c2ccccn2)C2=C(CC(C)(C)CC2=O)N1 (stereo unspecified) | 0 | 11 | 4 | 0 | . | .
CCCNC(=O)C(=O)Nc1ccccc1CC | 0 | -3 | -3 | 6.7* | 0 | -6
COc1ccc(CCn2ccc(-c3sc(NCc4ccco4)nc3C)n2)cc1 | 0 | -2 | 2 | 8.0* | 0 | 0
O=C(CSCc1ccccc1)NCc1ccc(Cl)cc1 | 1 | 15 | -17 | 0 | . | .
O=C(NC(=S)n1nc(NC(=O)c2ccco2)n2c3ccccc3nc12)c1ccco1 | 0 | 0 | -5 | 0 | . | .
CC(C)OCCCNC(=O)CC1C(=O)NCCN1C (stereo unspecified) | 0 | -1 | 1 | 5.8* | 0 | 4
O=C(COc1ccc(C(=O)NCCc2ccccc2)cc1)Nc1ccccc1F | 0 | 13 | 2 | 28* | -1 | -5
COc1ccccc1NS(=O)(=O)c1cccc2ccccc12 | 0 | -34 | 8 | 0 | . | .
CCN(CC)c1nc(Nc2ccc(N3CCOCC3)cc2)nc(NC2CCN(Cc3ccccc3)CC2)n1 | 0 | 5 | 14 | -2 | . | .
CCOC(=O)C1CCN(C(=O)/C=C/c2ccccc2)CC1 | 0 | -2 | -44 | -1 | . | .
CC1=C(C(=O)OC(C)C)C(c2cccc(Oc3ccccc3)c2)C(C(=O)OC(C)C)=C(C)N1 | 0 | -6 | 7 | -1 | . | .
COc1ccc(CC2(CCC(=O)N[C@H](C)c3ccc(OC)cc3)CCC(=O)N2)cc1 (stereo partly specified) | 0 | -4 | 7 | 5.1* | -1 | -7
CC1(C)Cc2c(sc3ncnc(NNC(=O)c4ccccc4)c23)CO1 | 0 | -4 | 6 | 6.3* | 0 | 2
CS(=O)(=O)N1CCN(c2ccc(C(=O)N3CCOCC3)cc2[N+](=O)[O-])CC1 | 1 | 13 | 5 | 7.6* | 0 | 1
SMILES | FBW7 act | MITF inh | TEAD-YAP inh | GPR151 ag | GPR151 confirm | GPR119 counter
COc1cc(OC)c(S(=O)(=O)N2CCCc3ccccc32)cc1NC(C)=O | 0 | 11 | -3 | 6.1* | 0 | 2
CN(C)CCNC(=O)c1ccc(Cl)cc1Cl | 1 | 11 | 5 | 0 | . | .
CN(C)S(=O)(=O)c1ccc2nc(C(=O)O)n(O)c2c1 | 0 | 3 | -2 | 0 | . | .
Nc1ccc(-c2nc3ccccc3s2)cc1N | 0 | -8 | 29 | -7 | . | .
COc1ccccc1N1CCN(CCCCCCN)CC1 | 0 | 6 | 7 | 0 | . | .
CCOc1ccc(-c2nc(NC(C)=O)c3c(=O)oc4c(OC)cccc4c3n2)cc1 | 0 | 0 | 8 | 9.2* | 1 | 12
O=C(COc1ccc(Cl)cc1Cl)Nc1cc(-c2ccccc2)nn1CCO | 0 | 4 | 4 | 5.9* | 0 | 10
Nc1nc[nH]c(=O)c1N=Cc1ccc([N+](=O)[O-])cc1 | 0 | 1 | 15 | -1 | . | .
Cc1nc2nc(SCC(=O)NC3CCCCC3)nn2c(C)c1Cc1c(F)cccc1Cl | 0 | 8 | 4 | 6.4* | 0 | 2
CCN(CC)CCCCNc1ncc2cc(-c3cc(OC)cc(OC)c3)c(NC(=O)NC(C)(C)C)nc2n1 | . | 5 | . | 5.3* | -1 | 4
Cc1nc2ccccn2c(=O)c1CCN1CCC(C(=O)c2ccc(F)cc2)CC1 | 1 | 7 | -3 | 9.9*! | 0 | -4
CC(C)Cn1c(SCc2ccc([N+](=O)[O-])cc2)nnc1-c1ccncc1 | 0 | 8 | 6 | 5.9* | 0 | 3
CCCCNC(=O)NS(=O)(=O)c1ccc(C)cc1 | 0 | 15 | 0 | 6.1*! | 0 | 2

Assay outcomes deposited in PubChem BioAssay by The Scripps Research Institute Molecular Screening Center.
